Screens from PubChem.
GLD-1 TGE inh = GLD-1/TGE RNA complex disruptors, primary screen, biochemical, fluorescence polarization | purified GLD-1 + fluorescein TGE RNA | inhibition, % at 5.96 µM | Female germline-specific tumor suppressor gld-1 (Caenorhabditis elegans), Q17339 | AID 2280, 2010 | actives 0.44% (n = 320,000);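 active means percent inhibition above a per-plate cutoff, the plate mean of test compounds plus 3 SD, cut at about 30% in these data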
eLon inh = inhibitors of E. coli Lon protease, primary screen, biochemical, fluorescence polarization | P0A9M0 | purified E. coli Lon protease | inhibition, % at 7.94 µM | actives 0.42% (n = 360,000); in the data active means inhibition above about 13%, passing the limit was not always enough
BCLXL inh = inhibitors of human Bcl-xL, primary screen, biochemical, fluorescence polarization, HTS; AID 2129, 2009; Bcl-2-like protein 1 (Homo sapiens), Q07817; inhibition, % at 10.9 µM; GST-Bcl-xL / FITC-Bim BH3 peptide fluorescence polarization; actives 0.7% (n = 320,000);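 active means inhibition above the mean of all tested compounds plus 3 SD, cutoff set per campaign, cut at about 30% in these data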;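 further: inhibitors lower millipolarization by displacing the labeled peptide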
Target sequence (Q07817 whole entry, looked up): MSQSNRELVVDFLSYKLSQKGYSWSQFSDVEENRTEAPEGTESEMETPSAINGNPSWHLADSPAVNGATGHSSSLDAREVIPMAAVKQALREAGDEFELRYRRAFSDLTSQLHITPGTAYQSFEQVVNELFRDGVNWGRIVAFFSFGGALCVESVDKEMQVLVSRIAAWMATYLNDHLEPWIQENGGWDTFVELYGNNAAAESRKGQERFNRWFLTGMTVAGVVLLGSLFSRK
EBV gp42 inh = Epstein-Barr virus gp42 inhibitors, primary screen, biochemical, uHTS, fluorescence polarization; Glycoprotein 42 (Epstein-Barr virus (strain AG876)), Q1HVG2; Fluorescence polarization binding assay, mP read-out; inhibition, % (tested at 21.74 µM); actives 0.42% (n = 220,000); AID 1085, 2008; in the data active means inhibition above about 50%
MEX-5 binding = MEX-5 zinc finger RNA-binding disruptors – biochemical, C. elegans, fluorescence polarization, MLPCN library, primary screen; MEX-5/FITC-TCR2 RNA binding; stronger effect = lower value; activity score (negative = inhibition of binding), % at 10 µM; actives 0.38% (n = 300,000);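 active means inhibition past about -25% in most replicates, and total fluorescence under double the plate's negative control median, limit read from the data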
MCL1-BIM inh = inhibitors of MCL1 binding to BIM-BH3, primary screen, biochemical, fluorescence polarization. GST-MCL1 / FITC-Bim-BH3 fluorescence polarization. inhibition, % at 10.9 µM. actives 0.68% (n = 320,000). AID 2057, 2009;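 active means inhibition above the mean inhibition of all tested compounds plus 3 SD, set per campaign, cut at about 40% in these data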;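 further: higher means more loss of mP so more displacement of Bim peptide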
E coli Lon conf = E. coli Lon protease inhibitor retest, confirmation, biochemical, fluorescence polarization | shares compounds with eLon inh | inhibition, % at 7.94 µM | actives 31% (n = 1,400) | purified E. coli Lon; in the data active means inhibition above about 16%
Hits are given with their value; . = inactive; / = no result given; + = active, no number. Rows were chosen to be rich in hits. Some 1.5% of all compounds tested hit in one or more screens of this group.

SMILES	GLD-1 TGE inh	eLon inh	BCLXL inh	EBV gp42 inh	MEX-5 binding	MCL1-BIM inh	E coli Lon conf
O=C(c1ccc(O)cc1)c1ccc(O)cc1O	.	.	.	.	.	.	/
O=C(Nc1ccncc1)c1cc(S(=O)(=O)N2CCCC2)ccc1Cl	.	21	/	/	/	/	.
COc1cccc(CNC(=O)[C@@H]2CCCN2C(=O)[C@@H]2CCCN2C(=O)c2ccc(Cl)cc2)c1	/	.	/	/	/	/	/
COc1ccc(/C=C/c2cc(C(=O)O)c3ccccc3n2)cc1	.	+	.	.	.	.	.
NC(=S)N/N=C/c1coc2ccc(Cl)cc2c1=O	.	13	.	.	.	.	24
CC1(C(=O)NS(=O)(=O)c2ccc(C#N)cc2)CCN1C(=O)Cc1ccccc1Cl (stereo unspecified)	/	.	/	/	/	/	/
COc1ccc(OC)c(CN2CCN(c3ccccc3OC)CC2)c1	.	17	.	.	.	.	.
O=C(NC1CCCCC1)c1c2c(nc3ccccc13)CCC2	.	.	.	.	.	.	/
COc1ccc(CCN2C(=O)CC(N3CCN(S(=O)(=O)c4ccccc4)CC3)C2=O)cc1 (stereo unspecified)	.	12	.	.	.	.	.
CCOc1cc(C(=O)N2CCC3(CC2)NCCc2[nH]cnc23)cc(OCC)c1OCC	.	.	.	/	.	.	/
Cc1cc2oc(=O)cc(CN3CCN(Cc4ccccc4)CC3)c2cc1Cl	.	21	.	.	.	.	.
O=C(Cc1cccc2ccccc12)Nc1nc2ccccc2[nH]1	.	65	.	.	.	.	.
COc1ccc(NC(=O)CN(C)S(=O)(=O)c2ccc3c(c2)c(=O)n(C)c(=O)n3C)cc1	.	.	.	/	.	.	/
Cc1ccc(S(=O)(=O)NNC(=O)Nc2cccc(C)c2C)c(C)c1	.	21	.	/	.	.	.
S=c1[nH]nc(-c2ccc3ccccc3n2)n1-c1ccc2ncccc2c1	.	20	.	.	.	.	.
COc1ccc(C(=O)CSc2ncn[nH]2)cc1OC	.	21	.	.	.	.	.
Cc1cc2c(cc1S(=O)(=O)C(C)CC(=O)NCc1ccco1)OCC(=O)N2 (stereo unspecified)	.	.	.	/	.	.	/
CCCC1(c2ccccc2)NC(=O)N(CC(=O)NCC2COc3ccccc3O2)C1=O (stereo unspecified)	.	.	.	/	/	.	/
Cc1ccc2c(c1)c1c(n2CC(O)CN2CCCCCC2)CCCC1 (stereo unspecified)	.	.	.	/	.	.	/
Cc1ccc(N2C(=O)c3cccc4c(N)ccc(c34)C2=O)c2cccnc12	.	161	30	.	.	.	.
CCC(C)c1ccc(NC(=O)C/C(C)=N/NC(=O)c2cnccn2)cc1 (stereo unspecified)	.	.	.	.	.	.	/
COc1ccc(C2C3=C(CC(C)(C)CC3=O)Oc3ncn4nc(-c5ccccc5)nc4c32)cc1 (stereo unspecified)	/	26	/	/	/	/	.
Cc1cc2cc(CNC(=O)c3cccc([N+](=O)[O-])c3)ccc2[nH]1	.	24	.	.	.	.	.
Cc1cccc(CSc2nc3ccccc3c(=O)n2C)c1	.	.	.	/	/	.	/
O=C(COc1cccc(C(F)(F)F)c1)NNC(=O)Cn1c(=O)cnc2ccccc21	.	.	.	/	.	.	/
CCC(=O)Nc1ccc2c(c1)nc1n2CCN(CCOC)C1	.	.	.	/	.	.	/
COc1ccc(NC(=O)c2cc3ccccc3o2)cn1	.	.	.	/	.	.	/
O=C(CN1CCSCC1)N/N=C/c1ccc(F)c(F)c1	.	27	.	.	.	.	.
